In PubChem BioAssay (EPA / NIEHS):
Records with an inconclusive call do not appear. A structure can be active in one record and inactive in another. Active and inactive are the calls of the source. The calls were made as follows, unless noted: active = hit-call score of the fitted dose curve at least 0.9, where 1 is the maximum; inactive = score below 0.9.

Assays:
[1] = ACEA_ER_80hr: ACEA Biosciences xCELLigence Real-Time Cell Analysis on Estrogen Receptor Agonism for Proliferation (AID 2282667; active = hit-call score of the fitted dose curve at least 0.9, where 1 is the maximum); settings: T47D proliferation, impedance (xCELLigence), 80 h
Summary of the method: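 Real-time impedance growth kinetics of human T-47D breast cells read 80 h after dosing, gain-of-signal fitted relative to DMSO. Compounds: 1:4 serial series, top final concentration 100 uM, n = 2.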

[2] = APR_HepG2_CellCycleArrest_24hr: Apredica 24-hour HepG2 Assay for Cell Cycle Arrest (AID 2282905); settings: imaging, actives raise or lower the signal;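 also: cell cycle arrest scored as ratio of 2N to 4N nuclear DNA content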
Summary of the method: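 HepG2, 24 hr dosing, 10-pt 0.39–200 uM in duplicate, 0.5% DMSO. Fixed 3.7% formaldehyde, permeabilized 0.5% Triton X-100, Hoechst 33342 2 ug/mL. Imaged 20x; nuclear DNA content quantified; bidirectional fit vs DMSO.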

[3] = APR_HepG2_NuclearSize_24hr: Apredica 24-hour HepG2 Assay for Nuclear Size (AID 2282907); settings: high-content imaging, actives raise or lower the signal
Summary of the method: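 HepG2, 24 hr dosing, 10-pt 0.39–200 uM, duplicates, 0.5% DMSO final; 3.7% formaldehyde fix, 0.5% Triton X-100; Hoechst 33342 nuclear stain; ArrayScan HCS, Cell Cycle analysis → nuclear size; bidirectional fit vs DMSO.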

[4] = APR_HepG2_CellLoss_24hr: Apredica 24-hour HepG2 Assay for Cell Loss (AID 2282908); settings: high-content imaging;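 as to AC50: fit in both directions so a hit may be cell loss or gain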
Summary of the method: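 10-pt dose, 0.39–200 uM, n=2/plate; DMSO 0.5% v/v final as negative control. Fix 3.7% formaldehyde 30 min RT, permeabilize 0.5% Triton X-100, stain Hoechst 33342 2 ug/mL, image 20x. Nuclear count, bidirectional fit vs DMSO.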

[5] = APR_HepG2_MicrotubuleCSK_24hr: Apredica 24-hour HepG2 Assay for Microtubule CSK Stabilty (AID 2282909); settings: HepG2 microtubule cytoskeleton imaging, actives raise or lower the signal
Summary of the method: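 Human liver HepG2, 24 h dosing, 0.39–200 uM ×10 conc, dup, 0.5% DMSO. 3.7% formaldehyde fix, 0.5% Triton perm, anti-alpha-tubulin (1:200)/Cy5 secondary + Hoechst. HCS imaging, 6 fields/well; gain/loss fit vs DMSO.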

[6] = APR_HepG2_MitoMembPot_24hr: Apredica 24-hour HepG2 Assay for Mitochondrial Membrane Potential (AID 2282911); settings: imaging, actives raise or lower the signal
Summary of the method: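 Mitochondrial membrane potential imaged via MitoTracker Red CMXRos (250 nM, 30 min pre-fixation) in fixed HepG2 cells with Hoechst nuclear identification. Ten concentrations 0.39–200 uM, 24 h treatment, 0.5% DMSO; CCCP as positive control.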

[7] = APR_HepG2_MitoMass_24hr: Apredica 24-hour HepG2 Assay for Mitochondrial Mass (AID 2282912); settings: high-content imaging, actives raise or lower the signal
Summary of the method: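 Mitochondrial mass is read as MitoTracker Red fluorescence intensity from automated imaging, with bidirectional curve fitting relative to DMSO. HepG2 cells received compound (0.39–200 uM, 0.5% DMSO final) for 24 hr and were dye-loaded (250 nM, 30 min) before formaldehyde fixation.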

[8] = APR_HepG2_p53Act_24hr: Apredica 24-hour HepG2 Assay for p53 Activation (AID 2282913); settings: high-content imaging, actives raise or lower the signal;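 also: p53 protein immunofluorescence averaged per cell in HepG2 with Hoechst nuclei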
Summary of the method: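 Fluorescence imaging of formaldehyde-fixed HepG2 cells labelled for p53 and with Hoechst, 24 h after dosing (0.39–200 uM, duplicate wells, 0.5% v/v DMSO). Signal fitted in both directions relative to DMSO.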

[9] = APR_HepG2_CellCycleArrest_72hr: Apredica 72-hour HepG2 Assay for Cell Cycle Arrest (AID 2282914); settings: high-content imaging, actives raise or lower the signal
Summary of the method: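 Read-out: nuclear DNA content from Hoechst 33342 high-content imaging (20x, six fields/well) after 3.7% formaldehyde fixation, fitted bidirectionally against DMSO. Treatment was 72 h in HepG2, ten concentrations 0.39–200 uM, duplicate, 0.5% DMSO.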

[10] = APR_HepG2_CellLoss_72hr: Apredica 72-hour HepG2 Assay for Cell Loss (AID 2282915); settings: high-content imaging
Summary of the method: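 Cell number comes from Hoechst 33342-labelled nuclei, imaged at 20x after 3.7% formaldehyde fixation. Dosing was 0.39–200 uM, ten concentrations in duplicate, 0.5% DMSO final, for 72 h. Bidirectional fit relative to DMSO baseline.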

Measured: AC50

C[C@H]1CCCC(=O)CCC/C=C/c2cc(O)cc(O)c2C(=O)O1
active: [1] 0.00378 µM

O=C1C(Cl)=C(Cl)C(=O)c2ccccc21
inactive: [1]

C=CC(=O)N(C)C
inactive: [1]

C(=NC1CCCCC1)=NC1CCCCC1
inactive: [1]

Cc1ccc(N)cc1Cl
inactive: [1]

CC(=O)c1cc(C(C)(C)C)cc2c1CCC2(C)C
inactive: [1]

CCC1(c2ccc(N)cc2)CCC(=O)NC1=O (centres undefined)
inactive: [1]

CNC(=O)O/N=C/C(C)(C)S(C)=O (centres undefined)
inactive: [1]

O=CC=O
inactive: [1]

COP(=S)(OC)Oc1ccc(S(=O)(=O)N(C)C)cc1
inactive: [1]

CCc1ccccc1C
active: [1] 0.0879 µM

CCCCOCCOC(C)=O
inactive: [1]

CC(C)C1CCC(Cc2ccc(Cl)cc2)C1(O)Cn1cncn1 (centres undefined)
inactive: [1]

OCc1ccco1
inactive: [1]

CC(C)CCCCCCOC(=O)c1ccccc1C(=O)OCCCCCCC(C)C
inactive: [1]

COP(=S)(OC)Oc1cc(Cl)c(Cl)cc1Cl
inactive: [1]

O=C(O)CCC(F)(C(F)(F)F)C(F)(F)F
inactive: [1]

c1cc[c]([Hg][c]2ccccc2)cc1
inactive: [1]

[O-][Cl+2]([O-])O
inactive: [1]

CC(C)OC(=S)S
inactive: [1]

COc1ccc(C=O)cc1OC
active: [1] 15.7 µM

CCC[CH2][Sn]([Cl])([Cl])[Cl]
inactive: [1]

O=C(CCl)CCl
inactive: [1]

C=CC#N
inactive: [1]

N#CCc1ccc(Cl)cc1
inactive: [1]

CCC(=O)c1ccccc1
inactive: [1]

Cl/C=C/Cl
inactive: [1]

BrCCBr
inactive: [1]

O=C(O)Cc1ccccc1
inactive: [1]

CC(C#N)CCC#N (centres undefined)
inactive: [1]

CCN(CC)C(=O)Cl
inactive: [1]

COP(=S)(OC)Oc1cc(Cl)c(Br)cc1Cl
inactive: [1]

CC(C)(C)c1cc(O)ccc1O
active: [4] 125 µM | [6] 114 µM | [7] 151 µM | [10] 144 µM
not listed: [1]
inactive: all other assays above

O=C(O)C(Cl)(Cl)Cl
inactive: [2] | [3] | [4] | [5] | [6] | [7] | [8] | [9] | [10]
active: [4] 100 µM | [6] 101 µM | [7] 161 µM | [8] 165 µM | [9] 171 µM | [10] 110 µM

ClCC(Cl)CCl
not listed: [1]
inactive: all other assays above

CC(C)(C)CC(C)(C)c1ccc(O)cc1
inactive: [5] | [7]
active: [2] 161 µM | [3] 52.3 µM | [4] 46 µM | [6] 25.3 µM | [8] 35 µM | [9] 32 µM | [10] 43.4 µM

CN(C)N=O
not listed: [1]
inactive: all other assays above

O=c1[nH]c(=O)[nH]c(=O)[nH]1
active: [6] 61.3 µM
not listed: [1]
inactive: all other assays above

C=CC(=O)OCCCCCC(C)C
active: [9] 108 µM | [10] 92.1 µM
not listed: [1]
inactive: all other assays above

CCC(C)(C)c1ccc(O)c(C(C)(C)CC)c1
active: [2] 28.1 µM | [3] 39.1 µM | [4] 40.5 µM | [6] 29.7 µM | [8] 32.1 µM | [9] 13.9 µM | [10] 37.4 µM
inactive: [5] | [7]

CCC(=O)C(CC(C)N(C)C)(c1ccccc1)c1ccccc1 (centres undefined)
active: [2] 25.1 µM | [10] 73.6 µM
not listed: [1]
inactive: all other assays above

O=C(Nc1ccc2[nH]ccc2c1)c1cc2cc(F)ccc2n1Cc1cccc(F)c1
active: [2] 25.4 µM | [4] 22.5 µM | [5] 19.7 µM | [6] 2.08 µM | [8] 34.5 µM | [9] 35.7 µM | [10] 17.2 µM
inactive: [3] | [7]

COP(=O)(OC)OC
inactive: [1]

C[C@@H]1C[C@@H]([C@H](O)CC2CC(=O)NC(=O)C2)C(=O)[C@@H](C)C1
inactive: [3] | [5] | [6] | [7]
active: [2] 1.19 µM | [4] 0.465 µM | [8] 21.7 µM | [9] 7.46 µM | [10] 0.415 µM

Oc1cccc2cccnc12
active: [2] 15.4 µM | [4] 2.29 µM | [8] 25.9 µM | [9] 1.59 µM | [10] 2.66 µM
inactive: [3] | [5] | [6] | [7]

COS(=O)(=O)c1ccc(C)cc1
inactive: [1]

CCCCCCCCc1ccc(O)cc1
inactive: [2] | [5] | [6] | [7]
active: [3] 103 µM | [4] 67 µM | [8] 67.3 µM | [9] 52.5 µM | [10] 86.7 µM

O=[N+]([O-])c1c(Cl)c(Cl)cc(Cl)c1Cl
inactive: [1]

O=C(O)C(F)(F)C(F)(F)C(F)(F)C(F)(F)C(F)(F)C(F)(F)F
active: [10] 14.5 µM
not listed: [1]
inactive: all other assays above

O=C(O)C(F)(F)C(F)(F)C(F)(F)C(F)(F)C(F)(F)C(F)(F)C(F)(F)C(F)(F)C(F)(F)C(F)(F)F
active: [2] 68.4 µM | [4] 83.1 µM | [5] 56.7 µM | [7] 76.3 µM | [8] 66.9 µM | [9] 68.8 µM | [10] 83.3 µM
inactive: [3] | [6]

Cn1sc(Cl)cc1=O
active: [4] 109 µM | [7] 117 µM | [8] 113 µM | [10] 104 µM
not listed: [1]
inactive: all other assays above

C[C@]12CCC(=O)C[C@@H]1CC[C@@H]1[C@@H]2CC[C@]2(C)[C@@H](O)CC[C@@H]12
active: [10] 64.5 µM
not listed: [1]
inactive: all other assays above

O=C1C2(Cl)C3(Cl)C4(Cl)C(Cl)(Cl)C5(Cl)C3(Cl)C1(Cl)C5(Cl)C24Cl (centres undefined)
active: [2] 44.6 µM | [4] 44.5 µM | [9] 24.7 µM | [10] 22.5 µM
not listed: [1]
inactive: all other assays above

Cc1ccccc1N
not listed: [1]
inactive: all other assays above

CC(C)(c1ccccc1)c1ccc(O)c(C(C)(C)c2ccccc2)c1
inactive: [2] | [5] | [7] | [9]
active: [3] 22 µM | [4] 28.1 µM | [6] 29.4 µM | [8] 40.8 µM | [10] 31.2 µM

O=C/C=C/c1ccccc1
inactive: [1]

ClC1(Cl)C2(Cl)C3(Cl)C4(Cl)C(Cl)(Cl)C5(Cl)C3(Cl)C1(Cl)C5(Cl)C24Cl (centres undefined)
not listed: [1]
inactive: all other assays above

NC(=O)O
active: [2] 10.7 µM | [3] 9.65 µM | [4] 6.38 µM | [5] 12.2 µM | [6] 0.205 µM | [7] 59.3 µM | [8] 9.29 µM | [9] 12.2 µM | [10] 3.92 µM

CC12CC1(C)C(=O)N(c1cc(Cl)cc(Cl)c1)C2=O (centres undefined)
not listed: [1]
inactive: all other assays above

CC(=O)[O][Hg][c]1ccccc1
active: [3] 66.6 µM | [4] 5.21 µM | [5] 5.17 µM | [9] 28.7 µM | [10] 3.19 µM
inactive: [2] | [6] | [7] | [8]

COc1cc(-c2ccc(N)c(OC)c2)ccc1N
active: [2] 58.7 µM | [4] 26.9 µM | [6] 12.7 µM | [9] 13.8 µM | [10] 56.5 µM
inactive: [2] | [3] | [4] | [5] | [6] | [7] | [8] | [9] | [10]

C=C(C)C(=O)[O][Sn]([CH2]CCC)([CH2]CCC)[CH2]CCC
active: [4] 0.773 µM | [7] 0.226 µM | [8] 0.294 µM | [9] 0.188 µM | [10] 0.228 µM
inactive: [2] | [3] | [5] | [6]

CC(C)(OO)c1ccccc1
active: [2] 78.4 µM | [3] 65.1 µM | [4] 72.2 µM | [5] 75.3 µM | [6] 96.2 µM | [8] 65.8 µM | [9] 88.8 µM | [10] 59.9 µM
inactive: [7]

CCN1CCC2(CC1)COc1cc3c(cc12)N(C(=O)c1ccc(-c2ccc(-c4nnc(C)o4)cc2C)cc1)CC3
active: [4] 17.5 µM | [7] 7.43 µM | [8] 25.8 µM | [10] 9.88 µM
not listed: [1]
inactive: all other assays above
